This note sets out measurements from PubChem BioAssay (NCATS).

Several values for one entry are separate records, joined by “and”; a condition that tells them apart may be missing. Identical values can stand only once. Results filed as inconclusive are left out. Unmarked numbers belong to inactive results. Activity calls are given as the source filed them. Calls follow the shape of the dose curve; as a rule, active = well fitted curve in the direction sought with a large enough effect; inconclusive = small, poorly fitted or top-dose-only effect, or another doubt; inactive = no such curve, though single readings can be large; an effect the other way counts as inactive or inconclusive.

Assay [1] concerns the target Cellular tumor antigen p53 (Homo sapiens) (UniProt P04637). Kind of assay: Primary qHTS for small molecule compounds that upregulate eGFP-tagged delta133p53alpha (in N-terminal) cells. (AID 2060322). Also: nearly all actives have a fitted effect of over 75% in size. Also: potency is read from the fitted curve at half-maximal effect.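 As to activation: cells pre-induced with doxycycline then dosed without doxycycline; series mostly up to about 56 µM; 0% = DMSO vehicle and 100% = reference activator.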 To be noted: NCI-H358 eGFP-delta133p53alpha fluorescence, 24 h; activation: hits give high values. A digest of the protocol:
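NCI-H358 cells pre-induced 24 h with 10 ng/ml doxycycline for eGFP-delta133p53alpha, plated dox-free and exposed 24 h at 37C to titrated compounds. Fixed, Hoechst-stained; gated GFP peak intensity by laser scanning cytometry, normalized to DMSO (0%) and 57.5 uM 5-azacytidine (100%).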

In assay [2] the target is Aldehyde dehydrogenase, mitochondrial (Homo sapiens) (UniProt P05091). Kind of assay: qHTS for Inhibitors of the Aldehyde Dehydrogenase Family (ALDH2) Primary screen (AID 2061308).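 Also: plate controls were vehicle for no effect and reference inhibitor for full effect; nearly all actives have a fitted effect of over 55% in size.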
The target in assay [3] is Retinaldehyde dehydrogenase 3 (Homo sapiens) (UniProt P47895). The assay can be described thus: qHTS for Inhibitors of the Aldehyde Dehydrogenase Family (ALDH1A3) Validation screen (AID 2061312). Also: % is scaled to controls: 0 for no effect and ±100 for the full control effect; nearly all actives have a fitted effect of over 45% in size.
Assay [4] shares this target. The assay can be described thus: qHTS for Inhibitors of the Aldehyde Dehydrogenase Family (ALDH1A3) Primary screen (AID 2061315).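 Also: plate controls were DMSO vehicle for no effect and reference inhibitor for full effect.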
The nature of assay [5]: BET inhibitor-based combinations targeting novel dependencies in MECOM-rearranged (r) AML: MV-4-11 cell line (AID 2202233). Also: potency is read from the fitted curve at half-maximal effect; nearly all actives have a fitted effect of over 45% in size. A digest of the protocol:
(§1)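 Each compound is tested in an 11-point concentration series against 500 seeded cells/well for 48 hr. The luminescent viability signal is normalized to DMSO and blank wells, then reduced to AUC and a cell-line-centred Z-AUC.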

Assay [6] in a line: BET inhibitor-based combinations targeting novel dependencies in MECOM-rearranged (r) AML: UCSD-AML1 cell line (AID 2202235). Also: nearly all actives have a fitted effect of over 40% in size. Also: potency is read from the fitted curve at half-maximal effect. A digest of the protocol:
as §1

Assay [7] has as its target Retinal dehydrogenase 2 (Homo sapiens) (UniProt O94788). Kind of assay: qHTS for Inhibitors of the Aldehyde Dehydrogenase Family (ALDH1A2) Confirmation screens (AID 2061314). Also: nearly all actives have a fitted effect of over 65% in size.
The target in assay [8] is Aldehyde dehydrogenase 1A1 (Homo sapiens) (UniProt P00352). Kind of assay: qHTS for Inhibitors of the Aldehyde Dehydrogenase Family (ALDH1A1) Confirmatory screens (AID 2061316). Also: nearly all actives have a fitted effect of over 65% in size. Also: potency is read from the fitted curve at half-maximal effect.
Assay [9] is described as follows: BET inhibitor-based combinations targeting novel dependencies in MECOM-rearranged (r) AML: SET-2 cell line (AID 2202231). Also: potency is read from the fitted curve at half-maximal effect; nearly all actives have a fitted effect of over 35% in size. To be noted: SET-2 AML cells viability, CellTiter-Glo luminescence, 48 h; viability: hits give low values, concentration not given here. A digest of the protocol:
(§2)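 A 48 hr incubation preceded viability reading by CellTiter-Glo, with 15 min room-temperature development. Dose series had 11 points; normalization used DMSO and empty wells; AUC was computed and mean-centered per line as Z-AUC.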

Assay [10] is described as follows: BET inhibitor-based combinations targeting novel dependencies in MECOM-rearranged (r) AML: OCI-AML3 cell line (AID 2202232). Also: potency is read from the fitted curve at half-maximal effect; nearly all actives have a fitted effect of over 35% in size. The note with it: Potency: OCI-AML3 viability. A digest of the protocol: as §2
Assay [11] is described as follows: BET inhibitor-based combinations targeting novel dependencies in MECOM-rearranged (r) AML: HNT-34 cell line (AID 2202234). Also: nearly all actives have a fitted effect of over 35% in size. Also: potency is read from the fitted curve at half-maximal effect. A digest of the protocol: as §1
Assay [12] is described as follows: BET inhibitor-based combinations targeting novel dependencies in MECOM-rearranged (r) AML: AML-191 cell line (AID 2202236; also: nearly all actives have a fitted effect of over 35% in size; also: potency is read from the fitted curve at half-maximal effect). A digest of the protocol: as §2
Assay [13] is described as follows: BET inhibitor-based combinations targeting novel dependencies in MECOM-rearranged (r) AML: AML-194 cell line (AID 2202237; also: nearly all actives have a fitted effect of over 40% in size; also: potency is read from the fitted curve at half-maximal effect). A digest of the protocol:
as §2

Sequence of Cellular tumor antigen p53 (Homo sapiens) (P04637 whole entry, looked up): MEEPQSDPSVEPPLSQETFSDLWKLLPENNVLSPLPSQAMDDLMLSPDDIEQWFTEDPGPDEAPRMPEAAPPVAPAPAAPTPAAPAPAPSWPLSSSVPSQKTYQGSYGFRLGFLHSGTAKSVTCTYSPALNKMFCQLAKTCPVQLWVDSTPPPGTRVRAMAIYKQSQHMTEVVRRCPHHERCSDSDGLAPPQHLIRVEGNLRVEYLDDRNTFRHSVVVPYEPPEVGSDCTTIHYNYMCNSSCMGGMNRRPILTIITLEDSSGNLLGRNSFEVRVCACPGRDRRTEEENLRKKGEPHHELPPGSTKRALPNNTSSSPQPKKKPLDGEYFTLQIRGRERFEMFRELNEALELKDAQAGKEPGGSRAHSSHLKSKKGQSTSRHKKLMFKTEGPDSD

As to `O=C(Nc1cccc(Br)c1)c1cccc(S(=O)(=O)N2CCCCCC2)c1`, the activation in [1] was 41.1% and -27.9%. The Potency entry in assay [2], in assay [3], in [4] and in assay [6] was “inactive” throughout. Also, in assay [5], the Potency is 16.6 µM (active).
As to `O=C1NC(=O)C(c2cnc3ccccn23)=C1c1cn2c3c(cccc13)CN(C(=O)N1CCOCC1)CC2`, the Potency in [1] was 23.9 µM (active); in [8], 12700 nM (active); in [9] it was 118 nM (active); in assay [10], 3320 nM (active); in [5], 0.0934 µM (active); in [11] it was 118 nM (active). The Potency in assay [6] is 1050 nM (active); in assay [12] it was 525 nM (active); in assay [13] it was 2350 nM (active). The Potency result in assay [2] and in assay [7] was “inactive” throughout.
As for `COC(=O)Cc1cc2c(c([N+](=O)[O-])c1)N(C(=O)CC[C@H](N)C(=O)O)CC2`, in [1], the activation was -7.67%. Further, the Potency result in assay [2], in [7] and in assay [4] was “inactive” throughout.
Turning to `CC1C2=CC(=O)OC2(O)CC2C1CCC1C(C)(C)CCC(O)C21C` (stereo unspecified), in assay [1], the activation was 0.763%. Besides, the Potency entry in [2] and in assay [4] was “inactive” in each case.
In the case of `O=C(Nc1cccnc1)N1CCC(Cc2cccc(Oc3ccc(C(F)(F)F)cn3)c2)CC1`, the activation in assay [1] is -5.98% and -11%. The Potency result in assay [2], in [3] and in assay [4] was “inactive” in each case. Further, the values for the Potency in assay [5] and in [6] were 5.9 µM (active) and 26300 nM (active), respectively.
`C=C1CCC2C(C(C)(C)O)CCC2(C)CC(O)C(=C)CCC1O` (stereo unspecified): the activation in assay [1] is -12.5%. For the same compound, the Potency entry in [2] and in [4] was “inactive” throughout.
In the case of `CCNC(=O)c1noc(-c2cc(C(C)C)c(O)cc2O)c1-c1ccc(CN2CCOCC2)cc1`, the activation in [1] was -2.59% and -6.68%. Also, the Potency result in assay [2], in [3] and in assay [4] was “inactive” throughout. The Potency in assay [6] was 16.6 nM (active).
For the compound `COC(=O)c1ccc(OC(CO)C(O)c2ccc(O)c(OC)c2)c(OC)c1` (stereo unspecified), the activation in assay [1] was 9.82%. Besides, the Potency entry in assay [2] and in assay [7] was “inactive” each time.
Take `CCOC(=O)C(CCc1ccccc1)NC(C)C(=O)N1C(=O)N(C)CC1C(=O)O` (stereo unspecified): in assay [1], the activation is -5.25%. Moreover, the Potency result in assay [2] and in [4] was “inactive” each time.
Take `CC1(C)OC(=O)C=C[C@@]2(C)C1CC(=O)[C@]1(C)C2CC[C@@]2(C)[C@H](c3ccoc3)OC(=O)[C@H]3O[C@]321` (stereo partly specified): the activation in assay [1] is -19.1%. Also, the Potency result in assay [2] and in assay [4] was “inactive” in each case.
With `O=C1Nc2ccc(Cl)cc2[C@@](C#CC2CC2)(C(F)(F)F)O1`, in assay [1], the activation was 17.5% and 0%. The Potency entry in [2], in assay [3], in assay [4] and in [6] was “inactive” throughout. In addition, the Potency in assay [5] is 23.5 µM (active) and 20.9 µM (active).
Take `COC1CCN(C(=O)c2cc(Cc3n[nH]c(=O)c4ccccc34)ccc2F)CC1`: the activation in [1] is 4.47%. Besides, the Potency entry in assay [2], in assay [3] and in [4] was “inactive” each time. For the same compound, the Potency in assay [5] was 16.6 µM (active); in [12], 18600 nM (active).
In the case of `CC1(C)CC[C@]2(C(=O)O[C@@H]3O[C@H](CO)[C@@H](O)[C@H](O)[C@H]3O)CC[C@]3(C)C(=CCC4[C@@]5(C)C[C@@H](O)[C@H](O)[C@@](C)(CO)C5CC[C@]43C)C2[C@@H]1O` (stereo partly specified), the activation in assay [1] was 8.93%. Also, the Potency result in assay [2], in assay [7] and in [4] was “inactive” each time.
On to `Cc1cnc(Nc2cccc(CN3CCOCC3)c2)nc1Nc1cccc(S(=O)(=O)NC(C)(C)C)c1`, for which the activation in assay [1] is 11%. Further, the Potency result in [2], in assay [3] and in [4] was “inactive” throughout. Moreover, the Potency is 0.332 µM (active) in [5], 1320 nM (active) in [6], 1660 nM (active) in [12] and 1320 nM (active) in assay [13].
For the compound `CC(=O)N1CCN(CCOc2ccc(C3CCN(C4=Nn5c(nnc5C(F)(F)F)CC4)CC3)cc2)CC1`, the activation in assay [1] was -2.39%. Moreover, the Potency entry in assay [2], in [3], in assay [4] and in assay [12] was “inactive” each time.
For the compound `CCN(CC)Cc1ccc2cc(COC(=O)Nc3ccc(C(=O)NO)cc3)ccc2c1`, the Potency in assay [1] was 30.1 µM (active) and 27.3 µM (active); in [9], 662 nM (active); in assay [10], 662 nM (active); in assay [5], 0.372 µM (active); in assay [11], 934 nM (active); in assay [6], 525 nM (active). For the same compound, the Potency in [13] was 934 nM (active). Also, the Potency entry in assay [2] and in assay [3] was “inactive” in each case.
With `C=Cc1cc(O)cc2nc(-c3ccc(O)c(F)c3)oc12`, the activation in assay [1] was -0.955%. The Potency result in assay [2], in [3], in assay [4], in assay [6] and in assay [13] was “inactive” throughout.
`C=C1CC[C@@H]2[C@](C)(CO)[C@H](O)CC[C@@]2(C)[C@@H]1C/C=C1/C(=O)OCC1O` (stereo partly specified): in assay [1], the Potency was 23.9 µM (active). Also, the Potency entry in assay [2] and in [4] was “inactive” in each case.
As to `CC1(C)C2CCC1(C)C(OC(=O)C(O)(CC(=O)O)CC(=O)O)C2` (stereo unspecified), in [1], the activation was -24.4%. Besides, the Potency entry in assay [2], in assay [7], in assay [4] and in assay [8] was “inactive” throughout.
Turning to `FC(F)(F)c1ccc(CNc2ccc(Cc3c[nH]c4ncccc34)cn2)cc1`, in [1], the activation was 2.39%. The Potency result in assay [2], in assay [3] and in assay [4] was “inactive” in each case. Besides, the results for the Potency in [5] and in assay [12] were 0.525 µM (active) and 13200 nM (active), respectively.
In the case of `Cc1noc(=O)c2ccc(NC(=O)C(O)(CC(C)(C)c3cccc4c3OCC4)C(F)(F)F)cc12` (stereo unspecified), in [1], the activation is 19.7%. The Potency result in [2] and in assay [4] was “inactive” in each case.
Take `CC#C[C@@H](CC(=O)O)c1ccc(OCc2cccc(-c3ccc(C(F)(F)F)cc3)c2)cc1`: in [1], the activation was -17.2%. Also, the Potency entry in [2], in assay [3], in assay [4], in assay [11] and in assay [6] was “inactive” throughout.
With `CN(C(=O)c1ccc(F)cc1C(F)(F)F)C1CCN(c2nnc(-c3ccnn3C)c3ccccc23)CC1`, the activation in assay [1] is 36.5% and 1.43%. Besides, the Potency entry in assay [2], in assay [3], in assay [4], in [6] and in assay [13] was “inactive” throughout. Besides, the Potency in assay [5] is 16.6 µM (active).
